Screening results deposited in PubChem BioAssay by National Center for Advancing Translational Sciences (NCATS).
Many of the other results were omitted from the sample, so hits are more common in it than they were.
FBPA Giardia inh – inhibitors of Giardia lamblia fructose-1,6-bisphosphate aldolase; A8B2U2; purified Giardia FBPA; Potency, µM (highest dose often 59.6 µM), inactives show at the top dose activity, negative = inhibition, most hits filed as inhibitors; 290,000 compounds, 0.71% hits; AID 2451; further: potency means the concentration at half of the fitted maximal effect; on the % scale 0 is the no-effect control and ±100 the full control effect; nearly all actives have a fitted effect of over 55% in size
Target sequence (A8B2U2 whole entry, looked up): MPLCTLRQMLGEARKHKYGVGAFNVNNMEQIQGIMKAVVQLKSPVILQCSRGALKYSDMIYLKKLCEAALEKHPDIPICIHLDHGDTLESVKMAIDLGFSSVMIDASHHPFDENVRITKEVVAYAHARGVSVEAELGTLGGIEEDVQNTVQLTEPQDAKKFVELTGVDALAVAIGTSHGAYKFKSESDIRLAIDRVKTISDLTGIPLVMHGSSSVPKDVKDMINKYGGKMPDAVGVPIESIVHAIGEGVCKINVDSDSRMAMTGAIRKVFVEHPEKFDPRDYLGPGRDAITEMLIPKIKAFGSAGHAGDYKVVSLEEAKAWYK
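40 nM FBPA preincubated 10 min at RT with compound (up to 57.5 uM final), then substrate plus GAPDH/TPI/NAD/arsenate coupling and diaphorase/resazurin added. Fluorescence read after 20 min at RT, 525/598 nm.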
Shiga toxin inh – Shiga toxin inhibition | Vero cells, Shiga toxin protein synthesis inhibition reporter | inhibition, % at 38.7 µM | 290,000 compounds, 9.2% hits | AID 2315; in the data active means inhibition mostly above about 28%, no sharp cut-off; inactive means mostly below about 43%; further: 0% is about no effect
Tb PYK inh – inhibitors of Trypanosoma brucei pyruvate kinase. TbPYK enzyme, Kinase-Glo Plus ATP luminescence, 45 min. Potency, µM (doses to about 76.8 µM), for inactives: top-dose activity, negative = inhibition, actives largely listed as inhibitors. 410,000 compounds, 0.12% hits; further: potency means the concentration at half of the fitted maximal effect; on the % scale 0 is the no-effect control and ±100 the full control effect; nearly all actives have a fitted effect of over 50% in size
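Readout: single end-point luminescence (Kinase-Glo Plus, 10 min). Reaction conditions were TbPYK/substrate plus 130 uM ADP, 45 min at RT, pH 7.2 TEA buffer. No-enzyme wells served as controls, and data were normalized before concentration-response fitting.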
Sm TGR inh – inhibitors of Schistosoma mansoni thioredoxin glutathione reductase; Q962Y6; purified TGR, DTNB reduction, TNB absorbance 405 nm; Potency, µM (titrated, usually from 114 µM), for inactives: at the top dose activity change, negative = inhibition, hits mostly inhibitors; 360,000 compounds, 3% hits; AID 485364; further: potency means the concentration at half of the fitted maximal effect; on the % scale 0 is the no-effect control and ±100 the full control effect; nearly all actives have a fitted effect of over 60% in size
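First, TGR (20 nM dispensed) and NADPH were mixed with compound. Second, a 15 min room-temperature incubation followed. Third, further NADPH and then DTNB were added to start the reaction. Finally, TNB absorbance was monitored kinetically.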
Cycloheximide cs – counter-screen hit for Shiga toxin inhibitors, cycloheximide. cell reporter, cycloheximide protein synthesis inhibition counterscreen. max response, %. 300,000 compounds, 12% hits. AID 2314; in the data active means max response mostly above about 13%, no sharp cut-off; inactive means mostly below about 14%; further: read at 38.3 µM for the half of the compounds with a filed dose; 0% is about no effect
LmPK inhibitor – blocks Leishmania mexicana pyruvate kinase activity. Potency, µM (top dose mostly 57.5 µM), for the others: at the highest dose activity change, negative = inhibition, actives largely listed as inhibitors. 290,000 compounds, 0.37% hits. Q27686. purified LmPK, Kinase-Glo ATP luminescence, 1 h; further: potency means the concentration at half of the fitted maximal effect; on the % scale 0 is the no-effect control and ±100 the full control effect
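Purified LmPK (0.1 nM) converted ADP (0.1 mM) to ATP with PEP (0.5 mM) in imidazole buffer pH 7.2 with KCl and MgCl2, 1 h at room temperature. ATP was read by Kinase-Glo luminescence; data normalized to uninhibited and no-enzyme controls.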
Starred values were filed as active, the others as inactive; ? = inconclusive; / = no result shown; [ ] = another dose, or the depositor's remark. Unless noted, the call rests on the fitted dose curve; in most records, active means well fitted curve in the direction sought with a large enough effect; inconclusive means small, poorly fitted or top-dose-only effect, or another doubt; inactive means no such curve, though single readings can be large; an effect the other way counts as inactive or inconclusive.

SMILES	FBPA Giardia inh	Shiga toxin inh	Tb PYK inh	Sm TGR inh	Cycloheximide cs	LmPK inhibitor
Cc1nc2ccc(NC(=S)NCc3ccccc3)cc2nc1C	?	34.8	-1.0%	39.8µM*	26.7*	0.5%
O=C(OCc1nnc(-c2ccccc2)o1)c1ccc(Cl)cc1	-1.9%	-1.4	0.0%	/	-0.7	6.4%
Cc1ccc(CN2CCN(/N=C/c3ccc(C)s3)CC2)cc1	2.9%	-13.7	-9.7%	-7.7%	-2.9	-1.5%
Cn1c2cc(B(O)O)sc2c2cnn(Cc3c(F)cccc3F)c(=O)c21	/	/	/	-14.3%	/	/
CCC(C)NC(=O)c1ccc(COc2ccccc2Cl)cc1 (configuration not stated)	8.8%	46.1	4.2%	-13.1%	15.4*	2.9%
CC1CN=C(Nc2cccc3ccccc23)S1 (configuration not stated)	7.5%	37.0	2.4%	11.1%	18.5*	1.4%
CCc1cc(-c2n[nH]c(C)c2-c2ccc3c(c2)OCCO3)c(O)cc1O	-24.7%	-12.1	0.0%	/	5.0	/
CCOc1cc(/C=N\Nc2nc(Nc3ccccc3)nc(N3CCOCC3)n2)ccc1OC(=O)c1ccco1	3.6%	8.9	-1.2%	-5.0%	19.5*	3.0%
C/C(CC(=O)Nc1cccc(F)c1)=N\NC(=O)c1ccncc1	-12.8%	27.6	-4.5%	?	9.6	-4.8%
NC(=O)C1CCN(C(=O)CCSCc2ccc(Cl)c(Cl)c2)CC1	-4.6%	-28.0	0.6%	-1.8%	1.7	2.4%
CCOc1ccc(CN(C)C(=O)c2ccc(S(=O)(=O)N(C)c3ccccc3OC)cc2)cc1	/	/	-0.5%	-14.3%	/	/
CCOC(=O)CSC1=NC(=O)/C(=C/c2ccc(OC)cc2)S1	-4.9%	61.4*	-13.8%	6.31µM*	22.1*	-24.1%
COC(=O)Cc1csc(NCc2ccccc2)n1	-4.3%	1.5	-0.6%	-4.1%	-3.2	-5.7%
CC(C)(O)C#Cc1ccc(C(=O)N2CCCC(CNS(=O)(=O)c3cccs3)C2)o1 (configuration not stated)	/	-14.1	-11.3%	11.2µM*	0.8	7.1%
O=C(N/N=C/c1cccnc1)c1ccc(F)cc1	-1.9%	37.6	7.6%	-6.9%	11.3*	-10.9%
O=C(C1CCCN(Cc2ccc(F)cc2)C1)N1CCCCC1 (configuration not stated)	?	-5.7	-2.7%	6.3%	8.2	-11.0%
O=C(N/N=C/c1c(O)n(Cc2ccco2)c(=O)[nH]c1=O)c1ccccc1O	?	72.7*	-14.0%	?	21.7*	14.7%
Cc1nn(CCc2n[nH]c(=S)n2C2CCCCC2)c(C)c1Br	0.6%	-12.3	12.6µM*	8.0%	0.2	7.94µM*
CCOc1ccc(C(=O)Nc2ccccc2-c2ccccc2)cc1Cl	0.9%	2.0	2.2%	7.6%	-1.8	13.4%
COc1ccc(/C=N/n2c(C3CCCCC3)n[nH]c2=S)c(OC)c1	27.2%	-8.3	-20.9%	14.1%	-1.6	-22.4%
O=C(O)Cc1ccc(NC(=S)Nc2cccc(Cl)c2Cl)cc1	-14.3%	4.4	3.8%	?	-1.0	2.2%
O=C(Nc1ccc(NC(=O)c2cccnc2Cl)cc1)c1cccc(Cl)c1	4.5%	39.6*	-3.0%	-1.2%	21.0	10.7%
Fc1ccc(NCc2nc3ccccc3n2CCOc2ccccc2Cl)cc1	/	/	-0.2%	-12.1%	/	/
Oc1ccc(Cl)cc1C1=NNC(c2ccc(Cl)cc2)C1 (configuration not stated)	-9.0%	30.8*	-5.7%	?	29.5*	0.8%
COc1cc(Cl)ccc1OCc1cc(C(=O)N2C[C@H]3CC[C@H]2C3)no1	/	107.8*	-6.9%	-0.7%	54.9*	-6.1%
SMILES	FBPA Giardia inh	Shiga toxin inh	Tb PYK inh	Sm TGR inh	Cycloheximide cs	LmPK inhibitor
O=C(Nc1ccc(Cl)cc1)OC1CN2CCC1CC2 (configuration not stated)	2.7%	42.0*	2.2%	10.6%	26.7*	3.8%
CC(=O)c1nc(-c2ccccc2)sc1C	3.7%	76.8*	0.7%	-1.5%	26.0	1.8%
CN(C(=O)/C=C/c1ccc([N+](=O)[O-])s1)c1ccccc1	3.7%	64.3	-5.2%	11.2µM*	9.8	0.9%
Cc1ccc(Cc2c(-c3ccc(C#N)cc3)nc3c4ccccc4ccn23)cc1	/	/	1.8%	/	/	/
O=c1cc(CO)oc(C(Nc2ccccn2)c2ccsc2)c1O (configuration not stated)	?	23.5	/	11.2µM*	9.0	7.0%
Nc1ccc(-c2nc3ccc(-c4nc5ccc(N)cc5[nH]4)cc3[nH]2)cc1	-13.8%	-7.2	/	/	-0.3	/
O=C(CNC(=O)c1ccccc1F)NCCOc1cccc(Cl)c1Cl	0.5%	9.7	1.3%	-5.2%	1.5	5.0%
N#Cc1nc(NCC2CC2)nc(Nc2ccccc2)n1	0.2%	/	/	/	/	/
COc1cccc(CNCc2c(C(=O)O)c(C)n(Cc3ccc(F)cc3Cl)c2C)c1OC	/	/	-0.8%	-15.0%	/	/
Cc1ccc(/C=C/C(=O)O)cc1S(=O)(=O)NCc1ccco1	-1.7%	-10.3	2.5%	31.6µM*	5.5	-2.4%
Cc1c(C(=O)Cc2ccccc2)n(C)c2ccccc12	-3.2%	26.6	-3.7%	-2.1%	25.1*	-1.9%
Cc1ccccc1CSc1nnc(-c2cnccn2)n1C	4.0%	57.1*	0.4%	0.1%	30.6*	4.6%
Cc1ccccc1-c1nc(SCc2cccnc2)c2c(=O)n(C)c(=O)n(C)c2n1	1.0%	6.3	-9.4%	44.7µM*	5.5	3.5%
O=C(Cn1c(=O)n(Cc2ccccc2)c(=O)c2oc3ccccc3c21)Nc1ccc(Cl)cc1	/	/	-9.2%	-32.5%	/	/
COc1ccc(NC(=O)CSc2nnc(C)n2N)cc1S(=O)(=O)N1CCCCC1	/	/	-14.4%	3.9%	/	/
Cc1cc(S(N)(=O)=O)ccc1N=Cc1c(O)n(-c2ccccc2)c(=O)[nH]c1=O	4.5%	-29.4	0.0%	/	-1.6	3.5%
COc1cc(C)c2c(=O)cc(-c3ccccc3)oc2c1	0.0%	/	/	/	/	/
COc1ccccc1NC(=O)CSCc1cc(=O)c2c(C)cc(C)cc2[nH]1	/	/	4.1%	-0.3%	/	/
Cc1ccc(C(=O)NCCc2c[nH]c3ccccc23)c(C)c1	/	87.2*	1.6%	-4.4%	79.5*	-0.5%
N/C(=N\OC(=O)CCCc1ccccc1)c1cccc([N+](=O)[O-])c1	-0.2%	-5.5	-13.5%	-2.4%	6.7	0.0%
Cc1nn(C)cc1CNC(=O)C1(C)CC1(Cl)Cl (configuration not stated)	2.8%	8.8	-7.3%	0.1%	-2.4	2.7%
COc1cccc(C(=O)Oc2ccccc2/C=C\C(=O)c2cc3ccccc3o2)c1	-5.9%	62.7*	0.2%	-4.8%	85.6*	-5.0%
CSCCC1NC2(C(=O)Nc3c2ccc(Cl)c3C)[C@@H]2C(=O)N(C3CCCC3)C(=O)[C@H]12 (some centres not stated)	-4.7%	-24.6	-1.0%	-5.5%	-4.9	7.7%
CCN(CC)S(=O)(=O)c1cccc(-c2n[nH]c(=S)n2Cc2ccccc2)c1	11.3%	-4.4	5.62µM*	-18.1%	-1.1	-1.7%
Cc1csc(NC(=O)c2sc3nc(-c4cccs4)ccc3c2N)n1	-6.3%	69.4*	-3.1%	-0.3%	41.0*	-6.7%
CC(=O)NCCOc1cccc(OCCNC(C)=O)c1	-0.4%	-4.3	-4.6%	-7.7%	1.5	3.0%
COc1ccc(/C=C2\SC(N)=NC2=O)cc1	-3.9%	13.2	8.7%	-2.7%	12.1	-5.2%
